Most compounds without a hit are left out; they make up all but 2.4% or so of the library.
D2 ag-1 = activates the human D2 dopamine receptor; DiscoveRx PathHunter D2 beta-arrestin, luminescence, 90 min; 100% = 57 uM dopamine signal; activation, % (concentration not given with the values); hit rate 0.084% among 360,000; in the data active means activation above about 40%; inconclusive means between about 15% and that limit
Target sequence (P14416 whole entry, looked up): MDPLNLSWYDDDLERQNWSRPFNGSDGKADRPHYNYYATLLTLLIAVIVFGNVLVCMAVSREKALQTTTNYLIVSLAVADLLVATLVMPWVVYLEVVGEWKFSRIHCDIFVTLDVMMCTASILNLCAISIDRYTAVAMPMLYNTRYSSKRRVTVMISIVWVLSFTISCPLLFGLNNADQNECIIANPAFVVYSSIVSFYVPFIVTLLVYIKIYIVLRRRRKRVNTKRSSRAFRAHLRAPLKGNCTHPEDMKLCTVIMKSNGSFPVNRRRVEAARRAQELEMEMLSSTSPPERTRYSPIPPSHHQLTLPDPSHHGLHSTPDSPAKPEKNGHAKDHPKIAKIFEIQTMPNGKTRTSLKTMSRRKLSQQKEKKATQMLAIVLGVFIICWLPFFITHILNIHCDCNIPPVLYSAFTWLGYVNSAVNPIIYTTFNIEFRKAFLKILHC
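DiscoveRx PathHunter D2 beta-arrestin cells (2,100/well) attached overnight, then compound-stimulated 90 min at 37 C in HBSS/10 mM HEPES/0.1% Tween-20 buffer; beta-galactosidase complementation read by luminescence after 1 h at ambient temperature. Dopamine 57 uM final (EC100) as control.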
D2 antagonist = D2 dopamine receptor (human) antagonism | P14416 | HEK293 TREx D2 cells, calcium flux, dopamine EC80 | inhibition, % at 10 µM | hit rate 2% among 340,000 | AID 485344; in the data active means inhibition above about 30%; inactive means below that, where a call was filed
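Cells plated overnight at 30 C with tetracycline; no-wash calcium dye, 30–90 min RT; 10 s baseline; compound pinned; 180 s read; EC80 dopamine added; another 180 s read.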
D2 PAM-1 = positively modulates the human D2 dopamine receptor allosterically. P14416. HEK293 T-REx D2, calcium flux, EC20 dopamine potentiation. potentiation, % at 10 µM. hit rate 0.34% among 340,000;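 active means potentiation over 3 SD above the plate norm, cut at about 30% in these data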
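Calcium flux readout, no-wash dye, 1 read/s. Inducible HEK293 Trex D2 line, overnight 30 C. Compound alone 180 s (agonist flags), then EC20 dopamine, another 180 s to score potentiation.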
D2 PAM-2 = potentiates the human D2 dopamine receptor allosterically. DiscoveRx D2 beta-arrestin cells, luminescence, 90 min; 100% = 57 uM dopamine signal. potentiation, % (concentration not given with the values). hit rate 0.23% among 360,000; in the data active means potentiation above about 50%; inconclusive means mostly about 30% to 49%
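D2 cells co-treated with compound plus 50 nM dopamine (EC20) for 90 min at 37 deg C to detect potentiation. Beta-arrestin recruitment was read as enzyme-fragment luminescence after 1 h at ambient temperature. Full response was set by 57 uM dopamine.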
D2 ag-2 = activates the human D2 dopamine receptor; P14416; HEK293 T-REx D2 cells, calcium flux agonist mode; activation, % at 2 µM; hit rate 0.53% among 340,000;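 active means activation over 3 SD above normal in the single-dose calcium agonist read, cut at about 30% in these data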
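Calcium-flux readout, 1 cycle/sec over 180 s following compound pin transfer, in inducible HEK293 Trex D2 cells (force-coupled); dopamine controls included. Positive calcium responses during this window marked compounds as potential agonists.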
Of the large screens only hits and unclear results are named; the others gave an inactive call.

CS(=O)(=O)N1CCc2cc(C(=O)O)ccc21	D2 PAM-1 31
CCOc1ccc(-c2nc(-c3ccccc3C)no2)cc1	D2 antagonist 52.9 (no result: D2 ag-1, D2 PAM-1, D2 PAM-2)
COc1ccc(CCN(C)Cc2nc(Cc3ccc(OC)c(OC)c3)no2)cc1OC	D2 antagonist 37
N#CC1=C(SCC(=O)NC23CC4CC(CC(C4)C2)C3)NC(=O)C(C#N)C12CCCCC2 (stereo unspecified)	D2 PAM-1 94
Cc1ccc(SCC(=O)Nc2cccc(C(=O)NC(C)(C)C)c2)cc1	none
COc1ccc(CCNC(=O)CSc2nnc(-c3ccc(C)cc3)c(-c3ccc(C)cc3)n2)cc1OC	none (no result: D2 ag-1, D2 antagonist, D2 PAM-2, D2 ag-2)
CN(C)c1ccc(C2CC(c3c(O)n(C4CCCCC4)c(=O)[nH]c3=O)=Nc3ccccc3S2)cc1 (stereo unspecified)	none (no result: D2 ag-1, D2 antagonist, D2 PAM-2)
COc1ccc(NC(=O)c2c3c(nc4ccccc24)CCC3)cc1S(=O)(=O)N1CCOCC1	D2 ag-2 33
COc1cc(/C=C2\SC(=S)N(Nc3ncc(C(F)(F)F)cc3Cl)C2=O)ccc1O	none
CCC1CCCCN1C(=O)COc1cc(=O)n(C)c2ccccc12 (stereo unspecified)	none
COCCSc1ccccc1C(=O)N1CCCC(C)C1 (stereo unspecified)	none
CCOc1ccc(OCCCCN2CCCC2)cc1	none
CC1(C)Cc2ccccc2-c2nnc(-c3ccc4ccccc4n3)n21	D2 PAM-1 44
Cc1ccc(NC(=S)N(CCN(C)C)C(C)c2cccnc2)c(C)c1 (stereo unspecified)	D2 PAM-1 32
O=C(CCN1CCN(Cc2ccccc2)CC1)Nc1ccc(OCc2ccccc2)cc1	D2 antagonist 42
COc1ccc(-c2nc(CS(=O)CC(=O)NCc3ccco3)c(C)o2)cc1 (stereo unspecified)	none
COc1ccc(CCNC(=O)CCn2c(=O)c3cccn3c3ccc(F)cc32)cc1OC	none (no result: D2 ag-1, D2 antagonist, D2 PAM-2)
COc1ccc2oc(C(=O)OCC(=O)N3CCCCC3)c(C)c2c1	D2 antagonist 31
Cc1ccc(N(CC(=O)NCCSc2nc3ccccc3s2)S(=O)(=O)c2ccccc2)c(C)c1	D2 antagonist 55.1
CCN1CCC(N2CCN(c3ccc(F)cc3)CC2)CC1	none
O=C(NNC(=O)c1ccc(NC(=O)c2ccccc2)cc1)c1ccc(F)cc1	none
Fc1ccc(Nc2nc3ccccc3s2)cc1	D2 antagonist 32.8
O=C(NCc1cccnc1)c1ccc(-c2ccc(Cl)cc2)o1	none
CCCNC(=O)COC(=O)c1ccc(N2CCCC2)c([N+](=O)[O-])c1	none
Cc1cccc(SC2CCN(Cc3nc(CC4CC4)no3)CC2)c1	none
Cc1cc(Nc2ccccc2)nn1C(=O)c1ccc([N+](=O)[O-])cc1	D2 PAM-2 56
O=C(Nc1nc(-c2ccc(Br)cc2)ns1)c1ccccc1F	none (no result: D2 ag-1, D2 antagonist, D2 PAM-2)
CCOC(=O)c1c(NC(=O)CC)sc2c1CCN(Cc1ccccc1)C2	none
N#C/C(=C/c1ccc(-c2ccc(S(N)(=O)=O)cc2)o1)c1nc2ccccc2s1	D2 ag-2 115.5
Nc1nnc(SCC(=O)Nc2nccs2)s1	none
CC1CCC(NC(=O)c2ccc(CS(=O)(=O)c3c(Cl)cccc3Cl)o2)CC1 (stereo unspecified)	none (no result: D2 ag-1, D2 antagonist, D2 PAM-2)
Cc1cc(C)c(C)c(OCCCCN(C)Cc2ccccc2)c1	D2 antagonist 31
CCc1ccc(Nc2cc(C)nc3nc(Cc4ccc(Cl)cc4)nn23)cc1	none (no result: D2 ag-1, D2 antagonist, D2 PAM-2)
O=C(CCC1CCCCC1)Nc1ccc(C(=O)c2ccncc2)cc1	D2 antagonist 48
NC(N)=NCc1cccc(I)c1	D2 antagonist 34
O=C(CC1SC(N2CCCCC2)=NC1=O)Nc1cccc(C(F)(F)F)c1 (stereo unspecified)	D2 antagonist 79
CC(=O)N1CCCc2ccc(NC(=O)c3ccc(C(F)(F)F)cc3)cc21	none (no result: D2 ag-1, D2 antagonist, D2 PAM-2)
CCOc1cc(N2CCOCC2)c(OCC)cc1NC(=O)CSc1cccc[n+]1[O-]	D2 PAM-2 57 (no result: D2 antagonist, D2 PAM-1, D2 ag-2)
CSc1c(CC(=O)Nc2ccccc2Cl)n(Cc2ccccc2)c2ccccc12	none
Cn1c(/C(C#N)=C/c2ccc(C(F)(F)F)cc2)nc2ccccc21	none (no result: D2 ag-1, D2 antagonist, D2 PAM-2)
CN1/C(=C/C=N/n2cnnc2)C(C)(C)c2ccccc21	D2 antagonist 56.3 (no result: D2 PAM-1)
COc1ccc(CC2(CO)CCN(Cc3cccc4nccnc34)CC2)cc1	none
CCOC(=O)Nc1sc(C(=O)N(CC)CC)c(C)c1C(=O)OCC	D2 PAM-1 45.0
CCOc1cc(N2CCOCC2)c(OCC)cc1NC(=O)CSc1ncccn1	none
O=C(c1ccc(Cl)cc1)n1nc(-c2ccccc2)nc1NCc1ccco1	none (no result: D2 ag-1, D2 antagonist, D2 PAM-2)
O=C(Oc1ccccc1C(=S)N1CCOCC1)c1ccc([N+](=O)[O-])cc1[N+](=O)[O-]	D2 ag-1 inconclusive, D2 PAM-2 58
CN(c1ccc([N+](=O)[O-])cc1)c1cc2c(c3c1ccn3C)C1CCC2C1 (stereo unspecified)	none (no result: D2 antagonist, D2 PAM-1, D2 ag-2)
COc1ccc(NC(=O)N2CCN(S(C)(=O)=O)CC2)cc1	D2 antagonist 34.1
CCOc1ccc(N=C2NC(=O)C(CC(=O)Nc3ccccc3)S2)cc1 (stereo unspecified)	D2 PAM-1 39
CCC(=O)Nc1cccc(C(=O)c2ccccc2)c1	D2 PAM-1 31
C/C(=N/NC(=O)c1ccc(Br)o1)c1ccncc1	D2 antagonist 38
COc1cc(/C=C2\CC/C(=C\c3ccc(OCCO)c(OC)c3)C2=O)ccc1OCCO	D2 ag-2 76.2
COc1cc(NC(=O)c2cnn3c(C(F)F)cc(C4CC4)nc23)c(OC)cc1Cl	none
CCN(CC)S(=O)(=O)c1cccc(NC(=O)COC(=O)C2=COCCO2)c1	D2 antagonist 30
CCOC(=O)c1cccc(Nc2ccc3cc(S(=O)(=O)N4CCCCC4)ccc3n2)c1	none (no result: D2 ag-1, D2 antagonist, D2 PAM-2)
CCCCOC(=O)/C(=C/C=C/c1ccccc1)NC(=O)c1ccccc1	none (no result: D2 PAM-1)
O=C(Cn1c(=O)ccc2cc(S(=O)(=O)N3CCCC3)ccc21)Nc1ccc(Cl)cc1	none (no result: D2 ag-1, D2 antagonist, D2 PAM-1, D2 PAM-2)
N#Cc1ccccc1COC(=O)c1ccc2c(c1)OCCO2	D2 antagonist 30.7
CC(=O)[C@@H]1[C@@H](C(=O)c2ccccc2)[C@]2(C(=O)Nc3ccccc32)[C@H]2C=Cc3cc(F)ccc3N12	none
CCOC(=O)c1c(C)[nH]c(C)c1S(=O)(=O)N(C)CC(=O)Nc1ccc(C)c(F)c1	none (no result: D2 ag-1, D2 antagonist, D2 PAM-2, D2 ag-2)
Cc1noc2ncnc(NCc3ccc(Cl)cc3)c12	none (no result: D2 ag-1, D2 antagonist, D2 PAM-2)
Cc1ccc2nc(NCC(=O)O)nc(-c3ccccc3)c2c1	none
CC(C)CC(=O)Nc1ccc(C(=O)CN2C(=O)NC3(CCOc4ccccc43)C2=O)cc1 (stereo unspecified)	D2 PAM-1 33
Cc1cccc(CCNC(=O)CCc2c(C)nc3c4c(C)cc(C)nc4nn3c2C)c1	none (no result: D2 ag-1, D2 antagonist, D2 PAM-2)
